Screening results from PubChem BioAssay.
GC-A act – GC-A (human) enzyme activation. HEK293 GC-A cells, cGMP TR-FRET, EC30 ANP; 0% at EC30 ANP, 100% saturating ANP. activation, % at 10 µM. 0.14% of 370,000 active. AID 1671463. P16066; in the data active = activation above about 40%
NPR2 activator – GC-B (human) receptor activation; activation, % at 10 µM; P20594; 0.11% of 370,000 active; HEK293-GC-B cells, CNP EC30, cGMP TR-FRET; 0% at EC30 CNP, 100% saturating CNP; AID 1920062;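 active = activation at 10 µM reaching about 35% in either raw or pattern-adjusted values, limit read from the data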
Rce1 inh – inhibitors of yeast Ras-converting enzyme; calls only; AID 2563; 0.27% of 290,000 active; yeast membranes, quenched prenylated peptide cleavage fluorescence; Q03530;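 active = fall in fluorescence gain of 50% or more versus controls, with final raw signal at or below 3038400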;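 also: plate controls were neutral control wells for no effect and wells lacking membranes for full effect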
PfM18AAP inh-1 – blocks P. falciparum M18 aspartyl aminopeptidase; 1.2% of 290,000 active; inhibition, % at 7.35 µM; recombinant PfM18AAP, H-Glu-NHMec fluorogenic cleavage; AID 1822;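 active = inhibition above the campaign mean inhibition over all tested compounds plus 3 SD, cut at about 28% in these data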;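 also: 0% = plate median of test compound wells and 100% = 2 mM ZnCl2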
PLCb3 inh – PLC-beta3 (human) inhibition, primary screen; 0.18% of 370,000 active; inhibition, % at 12.2 µM; Purified PLC-beta3, fluorogenic substrate, fluorescence; Q01970; in the data active = inhibition above about 11%;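 also: 0% = median of compound wells on plate and 100% = full blocker control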
PLCg1 inh – inhibitors of human phospholipase C gamma1; purified PLC-gamma1, fluorogenic substrate, fluorescence; inhibition, % at 12.2 µM; 0.84% of 370,000 active; AID 720700; in the data active = inhibition above about 9.5%
PfM18AAP inh-2 – confirmation of Plasmodium falciparum M18 aspartyl aminopeptidase inhibitors | shares compounds with PfM18AAP inh-1 | recombinant PfM18AAP, H-Glu-NHMec fluorogenic cleavage | inhibition, % at 7.35 µM | 28% of 2,400 active | AID 2170;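 active = mean inhibition over replicate wells above the hit cutoff set for the earlier primary screen, cut at about 29% in these data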;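 also: 0% = median of test compound wells and 100% = 2 mM ZnCl2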
CTSL1 confirm – Cathepsin L (human) inhibition, confirmation; shares compounds with PfM18AAP inh-1; purified cathepsin L1, Z-Leu-Arg-MCA fluorescence; inhibition, % at 5.96 µM; 2,400 tested, under 10 active;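 active = average inhibition across replicates above the hit cutoff set in the earlier primary screen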;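 also: 0% = median of test compound wells and 100% = Z-Phe-Ala-diazomethylketone 1 µM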
* = called active by the depositor. Rows were chosen to be rich in hits. Some 2.2% of all compounds tested hit in one or more screens of this group.

For Oc1ccc(/C=N/Nc2nc(N3CCCC3)nc(N3CCCC3)n2)cc1O the results were GC-A act -2, NPR2 activator 7, Rce1 inh inactive, PfM18AAP inh-1 54*, PLCb3 inh -12, PLCg1 inh -8, PfM18AAP inh-2 28* and CTSL1 confirm 5.
`COC(=O)c1nc(NNC(=O)c2ccccc2)sc1-c1ccccc1` gave GC-A act 1, NPR2 activator 4, Rce1 inh inactive, PfM18AAP inh-1 46*, PLCb3 inh -8, PLCg1 inh 4, PfM18AAP inh-2 10 and CTSL1 confirm -2.
`CC(C)(C)c1ccc(S(=O)(=O)N2CCC(C(=O)NCCC3=CCCCC3)CC2)cc1` gave GC-A act -4, NPR2 activator -3, PLCb3 inh 2 and PLCg1 inh 1.
COC(=O)C1CN(Cc2ccc(OC)cc2)CCS(=O)(=O)N1Cc1ccc(F)cc1 (stereo not drawn) was read as GC-A act -7, NPR2 activator -8, PLCb3 inh 0 and PLCg1 inh 1.
Screening Oc1ccc(/C=N/N(c2ccccc2)c2ccccc2)c(O)c1O returned GC-A act 0, NPR2 activator -5, Rce1 inh inactive, PfM18AAP inh-1 48*, PLCb3 inh -15, PLCg1 inh -3, PfM18AAP inh-2 -15 and CTSL1 confirm -8.
COc1ccc(/C=N/NS(=O)(=O)c2ccc(F)cc2)cc1COc1cc(F)ccc1[N+](=O)[O-] was read as GC-A act -1, NPR2 activator -1, Rce1 inh inactive, PfM18AAP inh-1 65*, PLCb3 inh 1, PLCg1 inh 1, PfM18AAP inh-2 -44 and CTSL1 confirm 4.
Screening Cc1ccc(C(c2sc3ncnn3c2O)N2CCCCC2)cc1 (stereo not drawn) returned GC-A act 4, NPR2 activator -5, Rce1 inh inactive, PfM18AAP inh-1 47*, PLCb3 inh -1, PLCg1 inh 0, PfM18AAP inh-2 -14 and CTSL1 confirm -11.
COC(=O)[C@]12C[C@H](CC(=O)N3CCN(C(=O)c4ccco4)CC3)C(=O)N(CCc3ccc(OC)c(OC)c3)C1=C[C@H](C1CCCC1)O[C@@H]2C was read as GC-A act 1, NPR2 activator 1, PLCb3 inh 1 and PLCg1 inh -1.
O=C(Cc1cnn(-c2ccccc2)c1)c1ccc(O)c(O)c1O was read as GC-A act 11, NPR2 activator -2, Rce1 inh inactive, PfM18AAP inh-1 38*, PLCb3 inh -17, PLCg1 inh -8, PfM18AAP inh-2 11 and CTSL1 confirm -10.
`CCCn1cnc2c(=S)nc(N)[nH]c21` gave GC-A act 43*, NPR2 activator 44*, Rce1 inh inactive, PfM18AAP inh-1 57*, PLCb3 inh 8, PLCg1 inh 4, PfM18AAP inh-2 -20 and CTSL1 confirm 3.
CCCCNC(=O)NCC1CCN(Cc2ccc(OC)cc2)CC1 was read as GC-A act 1, NPR2 activator -2, PLCb3 inh 1 and PLCg1 inh 0.
For CC(C)Nc1nc(NC(C)C)nc(Nn2cnnc2)n1 the results were GC-A act 0, NPR2 activator 3, Rce1 inh inactive, PfM18AAP inh-1 17, PLCb3 inh 5 and PLCg1 inh 1.
Screening O=C(CSc1nc2ccccc2s1)Nn1cnnc1 returned GC-A act -3, NPR2 activator 3, Rce1 inh inactive, PfM18AAP inh-1 69*, PLCb3 inh 1, PLCg1 inh 2, PfM18AAP inh-2 57* and CTSL1 confirm 3.
`CN1/C(=C\C(=O)c2cccs2)Sc2ccccc21` gave GC-A act -1, NPR2 activator 0, Rce1 inh inactive, PfM18AAP inh-1 54*, PLCb3 inh -74, PLCg1 inh -72, PfM18AAP inh-2 -47 and CTSL1 confirm -4.
